Screening results (PubChem BioAssay)
Rpn11 block = Rpn11 (human) deubiquitinase inhibition; O00487; human 26S proteasome, Ub4-pepOG fluorescence polarization; 20S core pre-blocked with epoxomicin; inhibition, % at 20 µM; 360,000 compounds, 0.59% hits; AID 588493;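 active means inhibition at 20 µM, scaled to each plate's controls, above about 33%, limit read from the data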
Myeloid diff 2 = promotes myeloid progenitor differentiation. calls only at 10 µM. 360,000 compounds, 1% hits. AID 624256. ER-HoxA9 myeloid progenitors, lysozyme-GFP differentiation, flow cytometry;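 active means normalized GFP-positive differentiation at or above the plate's own cutoff, the solvent-only control mean plus 3 SD; inconclusive means no clear call, values can overlap the other calls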;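 further: cells exposed to compound for four days before flow analysis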
HNF4A DNA FP = change in binding of human HNF4 alpha to DNA; HNF4a-FITC DNA binding, fluorescence polarization, 1 h; activity change, % at 10 µM; P41235; 360,000 compounds, 0.3% hits; AID 1224865; in the data active means activity change above about 30%, passing the limit was not always enough
Target sequence (P41235 whole entry, looked up): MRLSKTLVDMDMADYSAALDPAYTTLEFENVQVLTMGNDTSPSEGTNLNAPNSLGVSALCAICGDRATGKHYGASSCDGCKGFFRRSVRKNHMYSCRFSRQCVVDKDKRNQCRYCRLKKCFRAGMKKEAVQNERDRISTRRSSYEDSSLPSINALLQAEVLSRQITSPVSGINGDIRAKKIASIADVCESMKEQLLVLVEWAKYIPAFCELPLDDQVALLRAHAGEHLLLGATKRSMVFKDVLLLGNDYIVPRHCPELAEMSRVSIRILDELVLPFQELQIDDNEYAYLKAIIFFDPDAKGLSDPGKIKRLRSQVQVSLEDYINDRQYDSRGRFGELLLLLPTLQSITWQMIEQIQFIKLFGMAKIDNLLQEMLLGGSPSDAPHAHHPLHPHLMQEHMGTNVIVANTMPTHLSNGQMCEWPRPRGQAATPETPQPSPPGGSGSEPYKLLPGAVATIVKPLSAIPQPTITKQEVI
TPT1 inhibitor = blocks Candida albicans tRNA 2'-phosphotransferase. recombinant caTPT1, FP RNA substrate dephosphorylation. inhibition, % at 5 µM. 300,000 compounds, 0.81% hits. AID 1962;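 active means inhibition above the mean of all tested compounds plus 3 SD, set per screening campaign, cut at about 24% in these data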;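 further: plate controls were DMSO alone for no effect and ferristatin control at 100 nM for full effect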
TPT1 inh confirm = TPT1 (C. albicans) inhibition, confirmation | recombinant caTPT1, fluorescence polarization, RNase T1 coupled | inhibition, % at 5 µM | AID 2149 | 2,400 compounds, 74% hits | shares compounds with TPT1 inhibitor;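 active means inhibition above the primary screen limit, the mean inhibition of all tested compounds plus 3 SD, cut at about 25% in these data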
RNase T1 counter = RNase T1 inhibition in TPT1 counter-screen. shares compounds with TPT1 inhibitor. inhibition, % at 5 µM. 2,400 compounds, 83% hits. RNase T1 cleavage, fluorescence polarization, 1536-well;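 active means inhibition above the solvent-only control well mean plus 3 SD, limit set per screening run, cut at about 23% in these data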;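 further: plate controls were DMSO wells with enzyme for no effect and wells without RNase T1 for full effect; inhibitors block cleavage so intact labeled substrate keeps polarization high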
Target sequence (P00651 whole entry, looked up): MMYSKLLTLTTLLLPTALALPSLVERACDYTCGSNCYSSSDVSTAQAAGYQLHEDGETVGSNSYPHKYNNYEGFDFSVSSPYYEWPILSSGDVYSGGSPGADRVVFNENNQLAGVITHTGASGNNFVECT
* = called active by the depositor; i = inactive; ? = inconclusive; . = no result shown; + = active, no number. Shown are actives, neighbours in structure and some others; about 2.1% of the full set was active somewhere.

SMILES | Rpn11 block | Myeloid diff 2 | HNF4A DNA FP | TPT1 inhibitor | TPT1 inh confirm | RNase T1 counter
COc1cccc(/C=C2\Oc3cc(OCC(=O)N4CCCC4)ccc3C2=O)c1OC | 2 | i | -3 | -1 | . | .
CCOC(=O)C1CCCN(C(=O)Cn2ncc3c([nH]c4ccccc43)c2=O)C1 (configuration not stated) | 0 | i | 0 | 2 | . | .
CCOc1ccc2nc(SCC(=O)NNC(=O)c3ccco3)c(C)cc2c1 | -4 | i | 5 | 1 | . | .
CCC(C)N1CCNCC1 (configuration not stated) | 3 | i | -4 | 33* | -1 | 4
O=C(O)CCn1cc(/C=C2\SC(=S)NC2=O)c(-c2ccccc2)n1 | 17 | i | 4 | 54* | 1 | 7
CCCCc1ccc(/C=C(\C#N)C(N)=S)s1 | 1 | i | -2 | . | . | .
CCCC[C@H]1COCCS(=O)(=O)N1Cc1ccc(Br)cc1 | -2 | i | -1 | 1 | . | .
CN(C)c1ccc(/C=C2\N=C(c3ccc(Cl)c([N+](=O)[O-])c3)NC2=O)cc1 | 37 | + | 23 | 53* | 86* | 94*
CCCCC(CCCC)=N/N=C/c1c(O)n(CC)c2cc(C3=NNC(=O)CC3)ccc12 | . | i | 20 | 34* | 17 | 22*
CCS(=O)(=O)c1ccc(C(=O)NC2CC2)c(Cl)c1Cl | -2 | i | -3 | 1 | . | .
COc1cc(N2CCCC2)c(OC)cc1/C=C(/C#N)c1ccc(Br)cc1 | . | + | 113 | 104* | 130* | 147*
C=CCn1c(SCC(=O)N(CC)C2CCS(=O)(=O)C2)nc2ccccc2c1=O (configuration not stated) | 1 | i | -4 | 52* | 13 | 15
O=C1CCc2cc(NS(=O)(=O)c3cc(F)ccc3F)cc3c2N1CC3 | 0 | i | 6 | 2 | . | .
Cc1nn(C)c(C)c1S(=O)(=O)N(CC(=O)NCCCN1CC(C)CC(C)C1)c1ccc(C(C)C)cc1 (configuration not stated) | 0 | ? | -9 | 4 | . | .
CCCC1=C(C(=O)OCC)C(c2ccc(OC)c(C)c2OC)C(C#N)=C(N)O1 (configuration not stated) | -8 | i | 5 | -1 | . | .
O=C(Cc1ccc(Cl)cc1Cl)OCC(=O)N1CCN(C(=O)c2ccco2)CC1 | 5 | ? | -3 | 0 | . | .
Cc1ccc(OCC(=O)N2CCN(c3ccc([N+](=O)[O-])c(N4CCOCC4)c3)CC2)cc1 | -9 | i | 1 | 31* | 3 | 17
CC(=O)NC(c1cc(Cl)c2cccnc2c1O)C(C)C (configuration not stated) | -11 | ? | 1 | . | . | .
O=C(c1ccc(N2CCCC2=O)cc1)N1CCOCC1 | -9 | i | 0 | 65* | 5 | 6
COC(=O)NNC(=S)NCc1ccccc1 | 0 | i | 2 | 0 | . | .
COC(=O)c1ccc(N)c(N=CC2=C(O)CC(C)(C)CC2=O)c1 | . | + | 22 | 31* | 9 | 13
CCc1cccc2cc3c(N)c(C(=O)Nc4ccc(S(=O)(=O)N5CCCC5)cc4)sc3nc12 | . | + | 13 | 39* | 33* | 42*
COC(=O)c1cc(COc2ccc3c(c2)oc(=O)c2ccccc23)c(C)o1 | -4 | i | 0 | 4 | . | .
Cc1c(NC(=O)Cc2noc3ccccc23)cccc1[N+](=O)[O-] | 2 | i | 2 | 74* | 11 | 11
CCCOc1ccc(C(=O)N2CCCC2C(=O)O)cc1 (configuration not stated) | -6 | i | 25 | -1 | . | .
SMILES | Rpn11 block | Myeloid diff 2 | HNF4A DNA FP | TPT1 inhibitor | TPT1 inh confirm | RNase T1 counter
COc1ccc(CNC(=O)COC(=O)CN2C(=O)C3CC=CCC3C2=O)cc1 (configuration not stated) | 0 | i | -1 | . | . | .
Cc1ccc(/C=C2/NC(=O)N(Cc3ccccc3)C2=O)s1 | . | i | 55* | 88* | 91* | 95*
Cc1cccc(NC(=O)c2ccc([N+](=O)[O-])s2)c1C | 2 | i | -4 | 1 | . | .
CCOc1ccc2nc(/N=C/c3nc(-c4ccc(Br)cc4)oc3O)sc2c1 | . | i | 14 | 50* | 58* | 68*
O=[N+]([O-])c1ccc(Cl)c(C[n+]2cccc3ccccc32)c1 | 38 | i | 4 | 59* | 12 | 19
C=CCN1/C(=C2/SC(=S)N(C)C2=O)Sc2ccccc21 | . | . | . | 35* | 59* | 73*
CCN(CC)S(=O)(=O)c1cc(NC(=O)CNc2c(C)n(C)n(-c3ccccc3)c2=O)ccc1C | 1 | i | 4 | -3 | . | .
CCCc1cc(C(=O)Cc2ccc(C(=O)OCC)o2)c(O)cc1O | 27 | i | 17 | 24* | 20 | 30*
CCn1cc(C(=O)Nc2ccccc2)c(=O)c2ccc(C)nc21 | . | . | . | 2 | . | .
O=C1CC(NS(=O)(=O)c2cccnc2)CN1c1cccc(F)c1 (configuration not stated) | -5 | i | 1 | -1 | . | .
COc1ccccc1CNC(=O)c1cccs1 | 4 | i | 2 | 2 | . | .
COc1cc(/C=C2\SC(N)=NC2=O)cc(Br)c1O | . | i | 38* | 59* | 69* | 78*
CC1(C)CC(N2CCOCC2)=CC(=[N+]2CCOCC2)C1 | -2 | i | 5 | 2 | . | .
Cc1ccc(Cl)cc1N1CCN(C(=O)c2cc3c(=O)n(C)c4ccccc4c3n2C)CC1 | 14 | + | 3 | -2 | . | .
COc1ccc2cc(C#N)c(SCC(=O)NNC(=O)Cc3ccccc3)nc2c1 | 7 | i | 5 | 1 | . | .
COc1cc(OC)c(CN2CCc3c([nH]c4ccccc34)C2)cc1Br | . | + | 52* | 48* | 6 | 7
COc1cc(/C=C2/C(=O)NN(c3ccc(F)cc3)C2=O)cc(Cl)c1O | 32 | i | 6 | 40* | 80* | 99*
Cc1cc(SCC(=O)c2cc3ccccc3o2)nc2ccccc12 | . | i | 9 | 66* | 7 | 7
CN(C)S(=O)(=O)c1cc(NC(=O)CN2CCCc3ccccc32)ccc1Cl | . | i | 15 | 46* | 51* | 61*
CCN(CC)c1ccc(/C=C/c2cccc[n+]2C)c(OC)c1 | . | ? | 179 | 58* | 62* | 68*
COc1cccc(/C=N/NC(=O)c2c(C)nc3ccc(Br)cn23)c1O | 16 | ? | 4 | 31* | 43* | 46*
O=C(O)CC1c2ccccc2CCN1S(=O)(=O)c1cccs1 (configuration not stated) | 2 | i | -1 | 0 | . | .
Nc1[nH]c2cc([N+](=O)[O-])ccc2c1-c1ccccn1 | . | . | 91* | 101* | 102* | 105*
COc1ccc(-c2csc3ncn(-c4ccccc4)c(=O)c23)cc1OC | 0 | i | 0 | -2 | . | .
Cc1cccc(S(=O)(=O)c2c(N)n(/N=C/c3cccnc3)c3nc4ccccc4nc23)c1 | 0 | i | -1 | 33* | 53* | 70*
CCOc1ccc(S(=O)(=O)N2CCC(C(=O)NC3CC3)CC2)cc1C | 1 | i | 2 | -2 | . | .
CCc1nc2ccc(C(=O)N3CCN(C(C)=O)CC3)cn2c1N(C=O)Cc1ccc(OC)cc1 | -1 | i | 2 | . | . | .
CCOc1ccc(CCNC(=O)C(C)N2C(=O)CC(C)(C)Sc3ccccc32)cc1 (configuration not stated) | -1 | i | -5 | -1 | . | .
